Measurements: PubChem BioAssay AID1159580 (chemical genetic matrix, 2015)
Where “and” joins values, the source holds several entries; their conditions need not be identical. Equal entries are not always repeated. Hit rate of the full screen: of about 5,500 compounds, about 2,000 (36%) were called active. Inconclusive results (about 18%) are left out. Rule as the data show it: active = normalized growth mostly below about 0.91 (no sharp cut-off); inconclusive = no clear call, values can overlap the other calls; inactive = mostly above about 0.92. This is one part of the list.

Test: chemical genetic growth profiling, strain panel (AID 1159580);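 also: tested at 20 µM; growth read once vehicle control cultures reached saturation at 30 °C; 1 = growth at the plate median or of vehicle wells; lower values mean less growth of the strain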
Conditions: S. cerevisiae deletion strains, growth OD

Measured: normalized growth

CCOC(=O)OC(C)OC(=O)C1N2C(=O)C(NC(=O)[C@H](N)c3ccccc3)C2SC1(C)C (some centres undefined)
inactive: locus YAL013W, strain DEP1, active compounds read low 0.98 | locus YAL021C, strain ccr4, active compounds read low 0.986 | locus YAL026C, strain drs2, active compounds read low 0.981 | locus YAL030W, strain snc1, active compounds read low 0.98 | locus YBL061C, strain skt5, active compounds read low 0.978 | locus YBR009C, strain hhf1, active compounds read low 0.992 | locus YBR021W, strain FUR4, active compounds read low 1.03 | locus YBR023C, strain chs3, active compounds read low 0.986 | locus YBR171W, strain sec66, active compounds read low 0.968 | locus YBR229C, strain ROT2, active compounds read low 0.961 | locus YBR231C, strain swc5, active compounds read low 0.987 | locus YBR279W, strain paf1, active compounds read low 0.989 | locus YCL011C, strain gbp2, active compounds read low 0.965 | locus YCL016C, strain dcc1, active compounds read low 0.993 | locus YCL029C, strain bik1, active compounds read low 0.988 | locus YCL061C, strain MRC1, active compounds read low 0.998 | locus YCL069W, strain vba3, active compounds read low 0.998 | locus YCR088W, strain abp1, active compounds read low 0.985 | locus YDL005C, strain med2, active compounds read low 0.983 | locus YDL035C, strain GPR1, active compounds read low 0.984 | locus YDL040C, strain nat1, active compounds read low 0.989 | locus YDL074C, strain BRE1, active compounds read low 0.917 | locus YDL101C, strain DUN1, active compounds read low 0.97 | locus YDL134C, strain PPH21, active compounds read low 0.998 | locus YDL185W, strain tfp1, active compounds read low 0.975 | locus YDL192W, strain arf1, active compounds read low 0.985 | locus YDR001C, strain nth1, active compounds read low 0.983 | locus YDR069C, strain doa4, active compounds read low 0.993 | locus YDR101C, strain arx1, active compounds read low 0.962 | locus YDR137W, strain rgp1, active compounds read low 0.994 | locus YDR159W, strain sac3, active compounds read low 1 | locus YDR162C, strain NBP2, active compounds read low 0.989 | locus YDR195W, strain ref2 0.985 | locus YDR297W, strain sur2, active compounds read low 0.977 | locus YDR318W, strain mcm21, active compounds read low 0.992 | locus YDR334W, strain swr1, active compounds read low 0.943 | locus YDR335W, strain msn5, active compounds read low 0.979 | locus YDR388W, active compounds read low 0.991 | locus YDR392W, strain spt3, active compounds read low 0.946 | locus YDR502C, strain sam2, active compounds read low 0.99 | locus YEL003W, strain gim4, active compounds read low 0.98 | locus YEL037C, strain rad23, active compounds read low 0.987 | locus YEL061C, strain CIN8 (second series), active compounds read low 0.984 | locus YEL061C, strain CIN8, active compounds read low 0.976 | locus YER015W, strain faa2, active compounds read low 0.981 | locus YER016W, strain bim1, active compounds read low 0.99 | locus YER110C, active compounds read low 0.982 | locus YER111C, strain swi4, active compounds read low 0.985 | locus YER155C, strain BEM2 (second series), active compounds read low 0.995 | locus YER155C, strain BEM2, active compounds read low 0.992 | locus YER167W, strain BCK2, active compounds read low 0.997 | locus YFR010W, strain ubp6, active compounds read low 0.977 | locus YGL078C, strain dbp3, active compounds read low 0.974 | locus YGL086W, strain mad1, active compounds read low 0.966 | locus YGL167C, strain pmr1, active compounds read low 0.991 | locus YGL173C, strain kem1, active compounds read low 0.975 | locus YGL227W, strain vid30, active compounds read low 0.993 | locus YGL240W, strain doc1, active compounds read low 0.984 | locus YGL248W, strain PDE1, active compounds read low 0.969 | locus YGL253W, strain hxk2, active compounds read low 0.971 | locus YGR135W, strain pre9, active compounds read low 1.04 | locus YGR252W, strain gcn5, active compounds read low 0.945 | locus YHR013C, strain ard1, active compounds read low 0.967 | locus YHR027C, strain rpn1, active compounds read low 0.963 | locus YHR030C, strain SLT2, active compounds read low 0.996 and 1.02 | locus YHR079C, strain IRE1 (second series), active compounds read low 0.993 | locus YHR079C, strain IRE1, active compounds read low 0.98 | locus YHR094C, strain hxt1, active compounds read low 0.984 | locus YHR129C, strain ARP1, active compounds read low 0.993 | locus YHR142W, strain chs7, active compounds read low 0.954 | locus YHR200W, strain rpn10, active compounds read low 0.997 | locus YIL066C, strain RNR3, active compounds read low 0.944 | locus YIL073C, strain SPO22, active compounds read low 0.966 | locus YIL125W, strain kgd1, active compounds read low 0.995 | locus YIR030C, strain dcg1, active compounds read low 0.986 | locus YJL092W, strain hpr5, active compounds read low 0.994 | locus YJL095W, strain BCK1 (second series), active compounds read low 0.994 | locus YJL095W, strain BCK1, active compounds read low 0.949 and 0.988 | locus YJL115W, strain asf1, active compounds read low 0.974 | locus YJL129C, strain trk1, active compounds read low 1.01 | locus YJL134W, strain LCB3, active compounds read low 0.992 | locus YJL154C, strain vps35, active compounds read low 0.989 | locus YJL164C, strain tpk1, active compounds read low 0.975 | locus YJL166W, strain qcr8, active compounds read low 0.971 | locus YJL168C, strain set2, active compounds read low 0.984 | locus YJL187C, strain SWE1 (second series), active compounds read low 0.935 | locus YJL187C, strain SWE1, active compounds read low 0.989 | locus YJR043C, strain POL32, active compounds read low 0.98 | locus YJR066W, strain TOR1, active compounds read low 0.966
